Experimental data: PubChem BioAssay (NCATS)
Inconclusive results are not listed. Activity calls are given as the source filed them. Unless noted, calls follow the shape of the dose curve; as a rule, active = well fitted curve in the direction sought with a large enough effect; inconclusive = small, poorly fitted or top-dose-only effect, or another doubt; inactive = no such curve, though single readings can be large; an effect the other way counts as inactive or inconclusive.

Key:
[1] = biological target: Lysosomal acid glucosylceramidase (Homo sapiens) (UniProt P04062); test: Glucocerebrosidase-p2 (AID 348; in the data active = potency below about 10 µM; also: potency is read from the fitted curve at half-maximal effect); settings: purified GBA, blue fluorogenic substrate, 40 min
In short: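 Compounds titrated from 0.6 nM upwards against 0.2 nM enzyme in pH 5.9 citric acid/KH2PO4, taurocholate, tween-20; blue fluorogenic substrate 80 uM, 40 min room temperature, stopped and read Ex 365/Em 440 for AC50.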

[2] = AP1 Signaling Pathway (AID 357; active = well fitted curve in either direction with a large enough effect, not every such curve was filed as active;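 also: ME-180 reporter cells stimulated with EGF at its EC50 level; % is scaled to controls: 0 for no effect and ±100 for the full control effect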); settings: ME-180 AP-1-bla reporter, EGF-induced, beta-lactamase ratio, 5 h; at 7.69 µM (top of the series) unless noted
In short: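 Titration-series screen for positive or negative modulators of EC50 EGF-induced signaling in ME-180 cells carrying an AP-1-driven beta-lactamase reporter. After 5 hours at 37 degrees Celsius, CCF4 460nm/530nm emission ratio gave %Activity; AC50 values derived.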

[3] = NFAT Signaling Pathway (AID 444; active = well fitted curve in either direction with a large enough effect, not every such curve was filed as active;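 also: carbachol stimulus at about its EC50 of 1 µM final; % is scaled to controls: 0 for no effect and ±100 for the full control effect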); settings: Jurkat NFAT-bla M1, carbachol, beta-lactamase ratio, 5 h; at 7.69 µM (top of the series) unless noted
In short: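 Jurkat cells with NFAT-driven β-lactamase reporter and co-expressed M1 receptor, stimulated with carbachol (final 1 uM, ~EC50), compound titration, 5 h at 37 °C. CCF4 loaded 1 h at RT; 460/530 nm ratio gave %activity and AC50.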

[4] = Stat Signaling Pathway (AID 446; active = well fitted curve in either direction with a large enough effect, not every such curve was filed as active;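 also: ME-180 cervical cancer cells given 40 pM IL-6 alongside compound; SIE-controlled beta-lactamase reporter measured as 460/530 nm FRET emission ratio; % is scaled to controls: 0 for no effect and ±100 for the full control effect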); settings: ME-180 (cervical carcinoma) SIE beta-lactamase reporter, IL-6 stimulated, 5 h; at 7.69 µM (top of the series) unless noted
In short: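 IL-6/STAT signaling read in ME-180 cells via an SIE beta-lactamase reporter. Stimulus was 40 pM IL-6 (its AC50) for 5 hrs, so both activation and inhibition register.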

[5] = biological target: Glucocorticoid receptor (Homo sapiens) (UniProt P04150); test: GR-GFP Redistribution (AID 450;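 active = compounds whose dose series gives a full or clear partial fitted curve of increased nuclear translocation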; also: potency is read from the fitted curve at half-maximal effect); settings: U2OS GR-GFP nuclear translocation, laser cytometry, 2 h
[6] = biological target: Glucocorticoid receptor (Homo sapiens) (UniProt P04150); test: GR-EFC Redistribution (AID 451; calls by dose curve; also: potency is read from the fitted curve at half-maximal effect); settings: CHO-K1 GR-EFC translocation, beta-gal luminescence, 2 h
In short: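 CHO-K1 cells expressing nuclear EA and GR-ED fragments of b-gal; compounds titrated up to 46 uM final, 2 h at 37 C. GR nuclear translocation read as complemented b-gal luminescence after 1 h RT detection.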

[7] = biological target: Mitogen-activated protein kinase 10 (Mus musculus) (UniProt Q61831); test: JNK3 AlphaScreen Assay (AID 530; active = well fitted curve in either direction with a large enough effect, not every such curve was filed as active;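 also: kinase came from lysate of stimulated human HepG2 cells; signal reports phosphorylation of biotinylated GST-cJun 1-79 at Ser73 with 10 µM ATP; % is scaled to controls: 0 for no effect and ±100 for the full control effect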); settings: JNK3 lysate, c-Jun phosphorylation; series mostly up to 57.1 µM
In short: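 Pre-activated (IL-1β/TNFα) JNK3 in HepG2 lysates phosphorylates biotin-GST-cJun(1-79), 10 uM ATP; anti-phospho-cJun(Ser73) AlphaScreen read at room temperature, pH 7.6 Tris buffer. Compounds pre-incubated 15 min as titrations.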

[8] = biological target: 3',5'-cyclic-AMP phosphodiesterase 4B (Homo sapiens) (UniProt Q07343); test: qHTS Assay for Inhibitors of PDE-IV (AID 607; active = well fitted activation curve with a large enough effect in the main read-out, with a control signal flat, not every such curve was filed as active; also: % of control where 0% means no effect); settings: HEK293 ACTOne CNG channel cells, membrane potential fluorescence; series mostly up to 22.9 µM
In short: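 Live HEK293 cells with a modified cyclic nucleotide-gated (CNG) channel report intracellular cAMP via membrane-potential dye fluorescence (ex 535/em 590 nm). Endogenous PDE-IV was targeted. Compounds were tested at up to 22.9 uM final; RO 20-1724 100 uM served as control.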

[9] = biological target: Dual specificity protein kinase CLK4 (Homo sapiens) (UniProt Q9HAZ1); test: qHTS Assay for Inhibitors of CDC-like Kinase 4 (Kinase-Glo Assay) (AID 1770); settings: recombinant Clk4, Kinase-Glo ATP depletion luminescence; series mostly up to 66.7 µM; also: % is scaled to controls: 0 for no effect and ±100 for the full control effect; nearly all actives have a fitted effect of over 65% in size
In short: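 Clk4 25 nM, RS peptide 100 uM, ATP 1 uM, pH 7.5 Tris, 10 mM MgCl2, 2.5 mM DTT; 4.5 h RT; ATP depletion read by Kinase-Glo luminescence.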

[10] = biological target: Dual specificity protein kinase CLK4 (Homo sapiens) (UniProt Q9HAZ1); test: qHTS Assay for Inhibitors of CDC-like Kinase 4 (ADP-Glo Assay) (AID 1771); settings: recombinant CLK4, ADP-Glo luminescence; series mostly up to 80 µM; also: % is scaled to controls: 0 for no effect and ±100 for the full control effect; nearly all actives have a fitted effect of over 70% in size
In short: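 25 nM Clk4 with 100 uM RS repeat peptide and 1 uM ATP (final) in buffer with 2 mM MgCl2, 0.5 mM EGTA, 2.5 mM DTT, 0.01% Triton X-100; 1 h at room temperature; ADP-Glo luminescence for ADP formed.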

[11] = biological target: Dual specificity protein kinase CLK4 (Homo sapiens) (UniProt Q9HAZ1); test: qHTS Assay for Inhibitors of CDC-like Kinase 4 (ADP-FP Assay) (AID 1795); settings: Transcreener ADP fluorescence polarization; series mostly up to 50 µM;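 also: recombinant human CLK4 phosphorylating RS repeat peptide at 1 µM ATP; % is scaled to controls: 0 for no effect and ±100 for the full control effect; nearly all actives have a fitted effect of over 60% in size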
In short: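 Kinase activity was followed as ADP output, converted from fluorescence polarization with a calibration curve. Reactions ran one hour at low ATP (1 uM) with RS peptide substrate.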

[12] = biological target: Ubiquitin carboxyl-terminal hydrolase 1 (Homo sapiens) (UniProt O94782); test: Inhibitors of USP1/UAF1: Pilot qHTS (AID 504865); settings: purified USP1/UAF1, Ub-rhodamine cleavage fluorescence; series mostly up to 54.9 µM;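 also: rhodamine fluorescence freed from ubiquitin-rhodamine substrate followed over time; top concentration of the series differs between compounds; % is scaled to controls: 0 for no effect and ±100 for the full control effect; nearly all actives have a fitted effect of over 35% in size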
In short: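 Enzyme-free wells gave the negative control, while test wells held 1nM USP1/UAF1 preincubated with compound for 15 min at room temperature. Ub-Rho at 150nM final started the reaction, and fluorescence at 480/540 nm was recorded kinetically.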

[13] = Primary qHTS for small molecule stabilizers of the endoplasmic reticulum resident proteome: Secreted ER Calcium Modulated Protein (SERCaMP) assay (AID 1508630); settings: SH-SY5Y GLuc-SERCaMP (Gaussia luciferase released on ER calcium loss) secretion, thapsigargin, luminescence; series mostly up to 38.4 µM; also: % is scaled to controls: 0 for no effect and ±100 for the full control effect
In short: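 GLuc-SERCaMP-expressing SH-SY5Y cells, pretreated 16 h with compound, are challenged with thapsigargin to empty ER calcium stores; after 4 h, coelenterazine is added directly to the medium and luminescence is imaged.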

[14] = biological target: Cytochrome P450 3A4 (Homo sapiens) (UniProt P08684); test: qHTS Assay for Activators of Cytochrome P450 3A4 (AID 885); settings: recombinant CYP3A4, Luciferin-PPXE luminescence, 60 min; series mostly up to 57.1 µM; also: nearly all actives have a fitted effect of over 65% in size
In short: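 Quantitative HTS format: compounds preincubated with 20nM human CYP3A4 and Luciferin-PPXE substrate at KM, reaction started by NADPH regeneration, stopped after 60 min, luciferase luminescence read 20 min later.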

Sequence of Lysosomal acid glucosylceramidase (Homo sapiens) (P04062 whole entry, looked up): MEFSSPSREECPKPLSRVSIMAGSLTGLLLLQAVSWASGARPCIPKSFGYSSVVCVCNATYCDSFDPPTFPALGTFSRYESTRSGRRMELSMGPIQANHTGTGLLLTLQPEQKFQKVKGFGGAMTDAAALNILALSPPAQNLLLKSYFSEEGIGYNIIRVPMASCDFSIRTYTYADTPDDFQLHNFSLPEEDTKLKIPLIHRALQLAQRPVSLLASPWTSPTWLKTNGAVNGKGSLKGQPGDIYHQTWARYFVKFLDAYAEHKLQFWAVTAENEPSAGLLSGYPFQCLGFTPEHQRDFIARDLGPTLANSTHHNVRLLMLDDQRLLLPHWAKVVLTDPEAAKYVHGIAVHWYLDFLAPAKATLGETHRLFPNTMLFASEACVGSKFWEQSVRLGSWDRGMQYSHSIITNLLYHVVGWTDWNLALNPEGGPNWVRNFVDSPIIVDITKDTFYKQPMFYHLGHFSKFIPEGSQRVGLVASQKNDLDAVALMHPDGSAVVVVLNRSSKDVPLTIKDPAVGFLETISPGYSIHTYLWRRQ
Sequence of Ubiquitin carboxyl-terminal hydrolase 1 (Homo sapiens) (O94782 whole entry, looked up): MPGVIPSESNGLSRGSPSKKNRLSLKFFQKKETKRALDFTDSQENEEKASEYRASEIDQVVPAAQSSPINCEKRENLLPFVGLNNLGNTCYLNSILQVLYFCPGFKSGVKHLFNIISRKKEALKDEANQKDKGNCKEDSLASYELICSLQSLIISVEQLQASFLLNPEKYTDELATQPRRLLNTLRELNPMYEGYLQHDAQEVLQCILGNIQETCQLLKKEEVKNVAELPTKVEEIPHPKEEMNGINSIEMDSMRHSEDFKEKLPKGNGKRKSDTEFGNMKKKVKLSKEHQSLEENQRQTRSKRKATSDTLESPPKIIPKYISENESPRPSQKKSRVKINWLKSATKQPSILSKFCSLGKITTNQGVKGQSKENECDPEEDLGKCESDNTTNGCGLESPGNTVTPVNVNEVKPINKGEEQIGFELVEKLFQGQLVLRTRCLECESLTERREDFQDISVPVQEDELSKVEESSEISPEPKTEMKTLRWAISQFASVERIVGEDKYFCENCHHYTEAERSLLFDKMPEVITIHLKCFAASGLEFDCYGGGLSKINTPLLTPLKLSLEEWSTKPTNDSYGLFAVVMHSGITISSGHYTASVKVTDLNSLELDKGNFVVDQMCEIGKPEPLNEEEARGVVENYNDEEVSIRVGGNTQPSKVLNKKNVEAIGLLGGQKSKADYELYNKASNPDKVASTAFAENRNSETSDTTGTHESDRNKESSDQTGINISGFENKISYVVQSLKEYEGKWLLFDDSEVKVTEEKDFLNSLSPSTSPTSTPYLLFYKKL
Sequence of Dual specificity protein kinase CLK4 (Homo sapiens) (Q9HAZ1 whole entry, looked up): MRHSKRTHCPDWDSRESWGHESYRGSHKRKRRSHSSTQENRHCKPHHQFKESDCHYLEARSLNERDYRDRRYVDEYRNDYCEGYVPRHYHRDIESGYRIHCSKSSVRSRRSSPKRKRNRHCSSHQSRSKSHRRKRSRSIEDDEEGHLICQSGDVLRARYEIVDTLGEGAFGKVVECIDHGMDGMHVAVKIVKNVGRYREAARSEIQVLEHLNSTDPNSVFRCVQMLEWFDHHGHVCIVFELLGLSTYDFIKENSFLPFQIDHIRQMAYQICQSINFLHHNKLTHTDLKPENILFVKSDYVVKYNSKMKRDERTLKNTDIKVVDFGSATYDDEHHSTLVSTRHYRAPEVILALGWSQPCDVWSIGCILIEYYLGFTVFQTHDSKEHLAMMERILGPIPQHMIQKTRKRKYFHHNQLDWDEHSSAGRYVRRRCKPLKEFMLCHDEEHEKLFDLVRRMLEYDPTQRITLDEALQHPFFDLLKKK
Sequence of 3',5'-cyclic-AMP phosphodiesterase 4B (Homo sapiens) (Q07343 whole entry, looked up): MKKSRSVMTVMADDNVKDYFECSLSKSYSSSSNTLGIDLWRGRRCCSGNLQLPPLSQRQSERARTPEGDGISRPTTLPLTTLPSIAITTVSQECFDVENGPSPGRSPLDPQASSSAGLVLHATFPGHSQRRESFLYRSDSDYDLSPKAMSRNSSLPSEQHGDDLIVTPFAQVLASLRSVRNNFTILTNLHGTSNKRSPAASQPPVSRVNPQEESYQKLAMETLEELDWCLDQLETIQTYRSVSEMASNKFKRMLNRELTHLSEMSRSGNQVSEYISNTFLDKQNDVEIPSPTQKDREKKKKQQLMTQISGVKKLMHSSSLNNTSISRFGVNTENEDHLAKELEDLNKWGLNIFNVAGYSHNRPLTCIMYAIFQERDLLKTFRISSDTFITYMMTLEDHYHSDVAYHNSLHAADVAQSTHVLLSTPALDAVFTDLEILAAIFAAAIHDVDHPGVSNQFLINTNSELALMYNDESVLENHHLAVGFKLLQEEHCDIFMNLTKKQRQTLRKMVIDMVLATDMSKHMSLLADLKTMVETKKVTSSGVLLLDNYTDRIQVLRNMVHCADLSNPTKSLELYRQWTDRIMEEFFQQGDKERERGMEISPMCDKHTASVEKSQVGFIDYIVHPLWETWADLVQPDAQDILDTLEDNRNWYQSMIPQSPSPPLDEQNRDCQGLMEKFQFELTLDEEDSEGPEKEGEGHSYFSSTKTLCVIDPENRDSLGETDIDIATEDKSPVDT
Sequence of Cytochrome P450 3A4 (Homo sapiens) (P08684 whole entry, looked up): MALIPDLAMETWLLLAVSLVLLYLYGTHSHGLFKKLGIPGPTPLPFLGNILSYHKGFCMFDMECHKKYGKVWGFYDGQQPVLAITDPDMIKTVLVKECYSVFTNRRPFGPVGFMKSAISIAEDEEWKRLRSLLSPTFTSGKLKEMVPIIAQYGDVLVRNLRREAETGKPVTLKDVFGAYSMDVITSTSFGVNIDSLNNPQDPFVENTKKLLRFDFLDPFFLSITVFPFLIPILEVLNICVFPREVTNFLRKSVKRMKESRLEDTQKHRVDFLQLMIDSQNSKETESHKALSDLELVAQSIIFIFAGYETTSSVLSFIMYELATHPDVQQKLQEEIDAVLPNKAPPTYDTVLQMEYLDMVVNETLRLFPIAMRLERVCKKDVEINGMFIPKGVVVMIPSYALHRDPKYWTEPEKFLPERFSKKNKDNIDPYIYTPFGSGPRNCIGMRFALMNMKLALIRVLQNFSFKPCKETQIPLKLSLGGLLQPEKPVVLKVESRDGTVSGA
Sequence of Glucocorticoid receptor (Homo sapiens) (P04150 whole entry, looked up, the tested form may be a part): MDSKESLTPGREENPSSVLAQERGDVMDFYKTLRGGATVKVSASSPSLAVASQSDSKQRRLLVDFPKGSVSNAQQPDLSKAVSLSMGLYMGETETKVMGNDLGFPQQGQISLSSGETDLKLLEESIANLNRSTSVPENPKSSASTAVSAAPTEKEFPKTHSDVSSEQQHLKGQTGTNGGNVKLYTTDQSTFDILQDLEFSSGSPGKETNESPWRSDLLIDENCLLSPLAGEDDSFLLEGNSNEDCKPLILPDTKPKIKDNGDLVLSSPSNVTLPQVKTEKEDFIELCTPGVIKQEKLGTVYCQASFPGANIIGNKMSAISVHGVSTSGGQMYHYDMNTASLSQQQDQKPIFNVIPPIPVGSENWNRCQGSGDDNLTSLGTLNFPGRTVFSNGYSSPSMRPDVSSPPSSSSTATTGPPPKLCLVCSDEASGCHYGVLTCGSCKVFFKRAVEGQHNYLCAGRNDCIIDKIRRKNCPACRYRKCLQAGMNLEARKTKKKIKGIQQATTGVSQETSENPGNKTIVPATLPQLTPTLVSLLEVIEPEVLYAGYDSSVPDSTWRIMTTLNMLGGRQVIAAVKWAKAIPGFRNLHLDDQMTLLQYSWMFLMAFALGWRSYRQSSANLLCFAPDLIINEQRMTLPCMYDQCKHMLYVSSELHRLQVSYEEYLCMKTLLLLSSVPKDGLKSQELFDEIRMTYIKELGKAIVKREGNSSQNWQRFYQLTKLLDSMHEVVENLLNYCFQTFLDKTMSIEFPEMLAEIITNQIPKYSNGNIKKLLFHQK

COCCn1c(=O)c(CCc2ccccc2)nc2cnc(N3CCOCC3)nc21
inactive: Potency [1] > 11.4 µM | activity change, negative = inhibition [2] -24.7% | activity change, negative = inhibition [3] -12.9% | activity, negative = inhibition [4] -3.32% | Potency [5] > 9.22 µM | Potency [6] > 46 µM | Potency [7] | Potency [8] | Potency [9] | Potency [10] | Potency [11] | Potency [12] | outcome [13]

COc1ccc(-n2c(=O)c(-c3ccc(F)c(F)c3)nc3cncnc32)cc1
inactive: Potency [1] > 11.4 µM | activity change, negative = inhibition [2] -1.43% | activity change, negative = inhibition [3] 1.94% | activity, negative = inhibition [4] -16.2% | Potency [5] > 9.22 µM | Potency [6] > 46 µM | Potency [7] | Potency [8] | Potency [14] | Potency [9] | Potency [10] | Potency [11] | Potency [12] | outcome [13]

COc1ccc(-c2nc3cnc(N(C)C)nc3n(C)c2=O)cc1
inactive: Potency [1] > 11.4 µM | activity change, negative = inhibition [2] 11% | activity change, negative = inhibition [3] 6.21% | activity, negative = inhibition [4] 10.4% | Potency [5] > 9.22 µM | Potency [6] > 46 µM | Potency [7] | Potency [8] | Potency [9] | Potency [10] | Potency [11] | Potency [12] | outcome [13]

Cc1nc2cnc(Oc3ccccc3)nc2n(Cc2cccs2)c1=O
inactive: Potency [1] > 11.4 µM | activity change, negative = inhibition [2] -17.8% | activity change, negative = inhibition [3] 20.1% | activity, negative = inhibition [4] -0.465% | Potency [5] > 9.22 µM | Potency [6] > 46 µM | Potency [7] | Potency [8] | Potency [14] | Potency [9] | Potency [10] | Potency [11] | outcome [13]

COc1ncc2nc(-c3ccc(Cl)cc3)c(=O)n(C)c2n1
inactive: Potency [1] > 11.4 µM | activity change, negative = inhibition [2] -10.2% | activity change, negative = inhibition [3] 8.73% | activity, negative = inhibition [4] 1.71% | Potency [5] > 9.22 µM | Potency [6] > 46 µM | Potency [7] | Potency [8] | Potency [14] | Potency [9] | Potency [10] | Potency [11] | outcome [13]

COc1ccc(-c2nc3cnc(N(C)C)nc3n(CCC#N)c2=O)cc1
inactive: Potency [1] > 11.4 µM | activity change, negative = inhibition [2] -7.19% | activity change, negative = inhibition [3] -5.15% | Potency [5] > 9.22 µM | Potency [6] > 46 µM | Potency [7] | Potency [8] | Potency [9] | Potency [10] | Potency [11] | Potency [12] | outcome [13]

COc1ncc2nc(-c3ccc(F)cc3)c(=O)n(Cc3cccs3)c2n1
inactive: Potency [1] > 11.4 µM | activity change, negative = inhibition [2] -5.24% | activity change, negative = inhibition [3] -1.45% | activity, negative = inhibition [4] -28.5% | Potency [5] > 9.22 µM | Potency [6] > 46 µM | Potency [7] | Potency [8] | Potency [9] | Potency [10] | Potency [11] | Potency [12] | outcome [13]
